# Data reported in paper PMC7862700, “An all-to-all approach to the identification of sequence-specific readers for epigenetic DNA modifications on cytosine”.
# Tests used:
# Assay in all cases: DAPPL (digital affinity profiling via proximity ligation, sequencing); 10 mM Tris-HCl pH 7.5, 50 mM NaCl, 1 mM DTT, 4% glycerol, room temperature, 30 min; GST-TFs on glutathione beads, 16-mer random dsDNA library, 0.1% formaldehyde crosslink after washing; high values mean tight binding
# Settings in all cases: protein: recombinant; tags: N-terminal GST; dsDNA, one strand shown
# FLI1 = biological target: T1, FLI1 (Homo sapiens, UniProt Q01543 1-452)
# T1 sequence: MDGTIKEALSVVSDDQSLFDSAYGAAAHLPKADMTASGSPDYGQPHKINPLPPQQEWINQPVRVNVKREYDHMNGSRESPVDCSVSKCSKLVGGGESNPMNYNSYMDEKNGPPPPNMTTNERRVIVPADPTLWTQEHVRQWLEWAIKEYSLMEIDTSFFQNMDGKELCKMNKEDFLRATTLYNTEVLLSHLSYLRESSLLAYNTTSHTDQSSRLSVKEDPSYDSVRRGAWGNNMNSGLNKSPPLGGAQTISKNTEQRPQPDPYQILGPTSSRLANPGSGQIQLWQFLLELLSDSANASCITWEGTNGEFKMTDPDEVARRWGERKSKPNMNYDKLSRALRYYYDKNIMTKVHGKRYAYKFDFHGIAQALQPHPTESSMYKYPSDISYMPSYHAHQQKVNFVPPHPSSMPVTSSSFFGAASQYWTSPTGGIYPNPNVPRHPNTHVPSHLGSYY
# In short: (§1)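 Binding signal is defined as a hexamer's read frequency for one factor over its frequency for the tag-only sample. To obtain reads, GST-fused human transcription factors were expressed in yeast, captured on glutathione beads, barcoded with DNA and pooled with that sample. Pools met 200 nmole of a 16-mer random double-stranded DNA library in Tris/NaCl/DTT/glycerol buffer for 30 min at room temperature before washing, 0.1% formaldehyde crosslinking, proximity ligation (BsaI/T4 ligase, 1 h, 37 °C), PCR and Illumina NextSeq500 sequencing.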
# ELK1 = biological target: T2, ELK1 (Homo sapiens, UniProt P19419 1-428)
# T2 sequence: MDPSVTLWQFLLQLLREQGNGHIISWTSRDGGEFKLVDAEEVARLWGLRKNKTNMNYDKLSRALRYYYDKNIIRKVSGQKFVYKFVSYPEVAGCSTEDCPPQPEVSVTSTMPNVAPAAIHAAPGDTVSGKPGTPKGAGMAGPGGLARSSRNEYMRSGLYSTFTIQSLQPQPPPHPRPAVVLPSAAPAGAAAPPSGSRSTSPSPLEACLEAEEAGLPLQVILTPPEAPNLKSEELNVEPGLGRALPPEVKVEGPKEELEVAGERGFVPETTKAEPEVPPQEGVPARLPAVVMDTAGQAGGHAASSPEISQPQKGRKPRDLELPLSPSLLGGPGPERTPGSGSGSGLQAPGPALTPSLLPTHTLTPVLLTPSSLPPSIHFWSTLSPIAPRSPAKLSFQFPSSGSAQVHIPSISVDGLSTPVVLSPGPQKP
# In short: as §1
# GABPA = biological target: T3, GABPA (Homo sapiens, UniProt Q06546 1-454)
# T3 sequence: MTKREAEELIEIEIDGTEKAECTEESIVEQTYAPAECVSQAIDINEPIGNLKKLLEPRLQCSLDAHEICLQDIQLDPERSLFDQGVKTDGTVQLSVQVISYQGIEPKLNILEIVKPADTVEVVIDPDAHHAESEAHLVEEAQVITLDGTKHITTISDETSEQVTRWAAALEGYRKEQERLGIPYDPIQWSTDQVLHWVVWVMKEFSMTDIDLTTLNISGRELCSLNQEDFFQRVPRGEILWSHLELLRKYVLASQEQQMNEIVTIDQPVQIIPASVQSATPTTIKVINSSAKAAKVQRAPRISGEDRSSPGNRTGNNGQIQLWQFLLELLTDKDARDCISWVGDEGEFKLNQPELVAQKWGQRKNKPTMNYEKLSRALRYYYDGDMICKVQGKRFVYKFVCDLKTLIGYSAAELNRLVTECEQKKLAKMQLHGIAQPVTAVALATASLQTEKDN
# In short: as §1
# ERG = biological target: T4, ERG (Homo sapiens, UniProt P11308 1-479)
# T4 sequence: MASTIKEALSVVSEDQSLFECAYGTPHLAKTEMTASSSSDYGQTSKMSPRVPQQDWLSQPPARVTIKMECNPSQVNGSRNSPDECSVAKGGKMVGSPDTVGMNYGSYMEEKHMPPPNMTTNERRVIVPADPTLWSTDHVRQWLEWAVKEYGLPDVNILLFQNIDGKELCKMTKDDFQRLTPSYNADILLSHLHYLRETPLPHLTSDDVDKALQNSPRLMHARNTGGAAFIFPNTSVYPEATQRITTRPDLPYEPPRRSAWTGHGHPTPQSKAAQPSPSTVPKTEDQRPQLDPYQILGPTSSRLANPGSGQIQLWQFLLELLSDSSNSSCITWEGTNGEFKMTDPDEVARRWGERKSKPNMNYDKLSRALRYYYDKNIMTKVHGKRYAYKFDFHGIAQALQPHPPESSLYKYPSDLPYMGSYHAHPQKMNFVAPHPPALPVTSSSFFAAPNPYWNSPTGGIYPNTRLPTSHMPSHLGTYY
# In short: as §1
# ELF1 = ELF1 (Homo sapiens, UniProt P32519 1-619)
# Chain of ELF1 (P32519 whole entry): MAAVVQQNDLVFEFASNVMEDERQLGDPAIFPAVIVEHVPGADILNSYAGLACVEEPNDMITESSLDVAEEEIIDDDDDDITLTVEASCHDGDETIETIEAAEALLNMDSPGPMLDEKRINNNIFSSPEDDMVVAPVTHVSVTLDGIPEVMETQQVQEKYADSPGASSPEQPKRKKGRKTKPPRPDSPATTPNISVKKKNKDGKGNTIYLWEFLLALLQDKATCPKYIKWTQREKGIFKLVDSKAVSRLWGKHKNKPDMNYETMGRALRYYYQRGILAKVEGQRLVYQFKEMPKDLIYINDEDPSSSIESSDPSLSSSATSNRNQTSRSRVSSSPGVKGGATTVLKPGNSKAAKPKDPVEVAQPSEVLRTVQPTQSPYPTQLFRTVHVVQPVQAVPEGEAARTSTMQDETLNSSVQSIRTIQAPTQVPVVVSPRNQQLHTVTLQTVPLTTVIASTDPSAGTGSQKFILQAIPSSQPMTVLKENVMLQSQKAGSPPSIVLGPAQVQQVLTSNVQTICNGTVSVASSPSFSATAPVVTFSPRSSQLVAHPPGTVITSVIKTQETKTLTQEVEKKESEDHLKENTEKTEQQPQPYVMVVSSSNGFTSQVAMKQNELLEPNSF
# In short: as §1
# EHF = biological target: T5, EHF (Homo sapiens, UniProt Q9NZC4 1-300)
# T5 sequence: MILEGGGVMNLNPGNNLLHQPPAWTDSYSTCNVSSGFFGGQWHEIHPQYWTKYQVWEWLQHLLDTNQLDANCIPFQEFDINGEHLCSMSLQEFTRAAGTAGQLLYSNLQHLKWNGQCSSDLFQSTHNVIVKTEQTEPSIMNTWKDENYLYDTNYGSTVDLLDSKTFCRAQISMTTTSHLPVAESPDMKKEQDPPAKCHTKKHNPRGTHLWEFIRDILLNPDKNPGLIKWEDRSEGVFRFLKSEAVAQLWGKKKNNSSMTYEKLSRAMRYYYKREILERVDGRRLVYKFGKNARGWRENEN
# In short: as §1
# SPI1 = SPI1 (Homo sapiens, UniProt P17947 1-270)
# In short: as §1
# SPIB = SPIB (Homo sapiens, UniProt Q01892 1-262)
# Chain of SPIB (Q01892 whole entry): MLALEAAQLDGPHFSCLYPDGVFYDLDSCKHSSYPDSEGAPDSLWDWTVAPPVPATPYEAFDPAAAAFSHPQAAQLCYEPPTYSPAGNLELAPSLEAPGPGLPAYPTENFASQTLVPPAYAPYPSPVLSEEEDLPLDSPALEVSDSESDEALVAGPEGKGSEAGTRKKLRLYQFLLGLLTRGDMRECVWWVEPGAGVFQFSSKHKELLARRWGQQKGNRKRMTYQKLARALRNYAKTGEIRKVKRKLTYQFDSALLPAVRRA
# In short: as §1
# ETV5 = ETV5 (Homo sapiens, UniProt P41161 1-510)
# Chain of ETV5 (P41161 whole entry): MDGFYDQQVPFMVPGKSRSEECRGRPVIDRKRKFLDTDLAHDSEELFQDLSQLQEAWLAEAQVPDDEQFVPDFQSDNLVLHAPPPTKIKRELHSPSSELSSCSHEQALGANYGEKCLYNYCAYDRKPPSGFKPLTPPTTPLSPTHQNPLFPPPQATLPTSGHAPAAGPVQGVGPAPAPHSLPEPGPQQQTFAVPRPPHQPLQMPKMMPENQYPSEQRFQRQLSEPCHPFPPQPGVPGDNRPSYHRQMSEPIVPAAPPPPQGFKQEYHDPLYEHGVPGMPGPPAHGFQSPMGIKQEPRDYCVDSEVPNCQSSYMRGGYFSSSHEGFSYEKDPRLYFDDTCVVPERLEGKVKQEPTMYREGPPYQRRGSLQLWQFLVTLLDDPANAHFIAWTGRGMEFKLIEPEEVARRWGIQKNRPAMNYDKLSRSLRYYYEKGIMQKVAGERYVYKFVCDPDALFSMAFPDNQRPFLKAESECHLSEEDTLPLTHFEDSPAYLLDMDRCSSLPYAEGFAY
# In short: as §1
# ELF4 = ELF4 (Homo sapiens, UniProt Q99607 1-663)
# Chain of ELF4 (Q99607 whole entry): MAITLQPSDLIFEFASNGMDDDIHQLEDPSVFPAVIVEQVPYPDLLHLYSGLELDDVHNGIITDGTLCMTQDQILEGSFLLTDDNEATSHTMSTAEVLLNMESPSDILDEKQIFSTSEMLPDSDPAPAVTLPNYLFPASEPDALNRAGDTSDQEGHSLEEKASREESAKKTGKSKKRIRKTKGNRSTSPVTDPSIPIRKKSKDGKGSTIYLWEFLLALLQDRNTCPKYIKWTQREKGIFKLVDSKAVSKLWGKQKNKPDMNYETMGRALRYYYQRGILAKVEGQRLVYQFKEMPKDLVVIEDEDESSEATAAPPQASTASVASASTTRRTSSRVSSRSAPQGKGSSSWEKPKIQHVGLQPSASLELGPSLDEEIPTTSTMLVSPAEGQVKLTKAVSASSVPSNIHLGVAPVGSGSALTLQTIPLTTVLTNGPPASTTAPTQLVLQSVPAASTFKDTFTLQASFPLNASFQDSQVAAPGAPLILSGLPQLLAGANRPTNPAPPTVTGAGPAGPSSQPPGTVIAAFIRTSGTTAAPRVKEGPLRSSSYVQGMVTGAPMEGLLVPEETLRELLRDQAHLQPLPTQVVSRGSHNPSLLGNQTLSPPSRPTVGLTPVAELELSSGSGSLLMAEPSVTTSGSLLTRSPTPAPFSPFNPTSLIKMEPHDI
# In short: as §1
# ETV2 = biological target: T6, ETV2 (Homo sapiens, UniProt O00321 1-342)
# T6 sequence: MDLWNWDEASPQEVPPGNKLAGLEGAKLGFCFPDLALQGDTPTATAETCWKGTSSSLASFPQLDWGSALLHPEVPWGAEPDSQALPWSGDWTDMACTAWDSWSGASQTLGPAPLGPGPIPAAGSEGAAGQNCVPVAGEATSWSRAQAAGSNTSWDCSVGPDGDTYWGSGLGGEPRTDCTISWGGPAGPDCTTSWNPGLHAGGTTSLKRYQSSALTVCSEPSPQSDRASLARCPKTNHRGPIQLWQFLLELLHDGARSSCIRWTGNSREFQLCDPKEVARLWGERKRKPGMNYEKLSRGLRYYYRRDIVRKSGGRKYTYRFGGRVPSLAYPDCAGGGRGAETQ
# In short: as §1
# ELF3 = biological target: T7, ELF3 (Homo sapiens, UniProt P78545 1-371)
# T7 sequence: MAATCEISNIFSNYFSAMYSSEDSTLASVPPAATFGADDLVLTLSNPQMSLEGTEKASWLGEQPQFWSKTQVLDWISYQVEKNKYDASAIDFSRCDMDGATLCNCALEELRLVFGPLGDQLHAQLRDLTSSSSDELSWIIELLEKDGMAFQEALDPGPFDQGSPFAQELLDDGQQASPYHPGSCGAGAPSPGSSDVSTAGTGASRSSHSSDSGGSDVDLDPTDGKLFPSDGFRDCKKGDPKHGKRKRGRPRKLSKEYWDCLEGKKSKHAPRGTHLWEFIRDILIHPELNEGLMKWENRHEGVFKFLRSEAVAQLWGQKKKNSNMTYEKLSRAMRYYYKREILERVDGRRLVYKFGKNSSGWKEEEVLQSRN
# In short: as §1
# ETV1 = ETV1 (Homo sapiens, UniProt P50549 1-477)
# Chain of ETV1 (P50549 whole entry): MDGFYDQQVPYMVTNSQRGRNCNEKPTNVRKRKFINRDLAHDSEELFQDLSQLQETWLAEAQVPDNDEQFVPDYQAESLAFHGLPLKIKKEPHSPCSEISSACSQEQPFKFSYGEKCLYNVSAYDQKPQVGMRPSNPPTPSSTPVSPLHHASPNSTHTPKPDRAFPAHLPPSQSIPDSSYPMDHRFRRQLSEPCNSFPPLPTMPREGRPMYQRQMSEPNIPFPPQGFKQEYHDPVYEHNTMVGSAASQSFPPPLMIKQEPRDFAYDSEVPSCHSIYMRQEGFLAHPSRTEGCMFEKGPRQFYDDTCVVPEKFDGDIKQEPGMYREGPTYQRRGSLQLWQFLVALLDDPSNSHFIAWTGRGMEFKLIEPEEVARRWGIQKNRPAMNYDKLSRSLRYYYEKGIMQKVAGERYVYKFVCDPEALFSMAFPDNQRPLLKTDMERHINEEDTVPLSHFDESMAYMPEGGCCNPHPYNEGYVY
# In short: as §1
# ERF = biological target: T8, ERF (Homo sapiens, UniProt P50548 1-548)
# T8 sequence: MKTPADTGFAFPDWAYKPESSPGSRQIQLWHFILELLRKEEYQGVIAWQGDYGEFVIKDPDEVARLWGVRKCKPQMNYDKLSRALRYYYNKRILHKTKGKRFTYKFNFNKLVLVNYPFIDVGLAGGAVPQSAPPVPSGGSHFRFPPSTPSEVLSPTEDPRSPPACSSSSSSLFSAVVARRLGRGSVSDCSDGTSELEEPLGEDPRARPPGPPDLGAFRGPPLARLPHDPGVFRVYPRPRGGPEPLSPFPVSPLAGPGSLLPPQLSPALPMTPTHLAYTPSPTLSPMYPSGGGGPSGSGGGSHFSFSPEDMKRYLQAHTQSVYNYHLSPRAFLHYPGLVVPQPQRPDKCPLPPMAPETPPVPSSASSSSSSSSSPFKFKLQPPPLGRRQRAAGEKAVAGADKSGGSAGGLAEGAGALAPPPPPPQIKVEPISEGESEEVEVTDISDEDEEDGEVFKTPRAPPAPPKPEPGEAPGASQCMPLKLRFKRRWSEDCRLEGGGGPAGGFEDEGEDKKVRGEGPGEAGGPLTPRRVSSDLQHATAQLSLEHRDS
# In short: as §1
# ETV3L = biological target: T9, ETV3L (Homo sapiens, UniProt Q6ZN32 1-361)
# T9 sequence: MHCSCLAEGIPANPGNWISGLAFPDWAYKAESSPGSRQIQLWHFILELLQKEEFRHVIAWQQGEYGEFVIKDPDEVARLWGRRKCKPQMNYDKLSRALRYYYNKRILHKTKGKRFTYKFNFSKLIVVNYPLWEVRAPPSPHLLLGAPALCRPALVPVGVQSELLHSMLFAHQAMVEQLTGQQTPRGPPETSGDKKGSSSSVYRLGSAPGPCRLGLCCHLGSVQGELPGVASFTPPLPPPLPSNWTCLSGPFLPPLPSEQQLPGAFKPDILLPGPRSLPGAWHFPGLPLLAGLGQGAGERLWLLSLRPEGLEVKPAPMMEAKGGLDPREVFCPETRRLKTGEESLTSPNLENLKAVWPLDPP
# In short: as §1
# ETS2 = biological target: T10, ETS2 (Homo sapiens, UniProt P15036 1-469)
# T10 sequence: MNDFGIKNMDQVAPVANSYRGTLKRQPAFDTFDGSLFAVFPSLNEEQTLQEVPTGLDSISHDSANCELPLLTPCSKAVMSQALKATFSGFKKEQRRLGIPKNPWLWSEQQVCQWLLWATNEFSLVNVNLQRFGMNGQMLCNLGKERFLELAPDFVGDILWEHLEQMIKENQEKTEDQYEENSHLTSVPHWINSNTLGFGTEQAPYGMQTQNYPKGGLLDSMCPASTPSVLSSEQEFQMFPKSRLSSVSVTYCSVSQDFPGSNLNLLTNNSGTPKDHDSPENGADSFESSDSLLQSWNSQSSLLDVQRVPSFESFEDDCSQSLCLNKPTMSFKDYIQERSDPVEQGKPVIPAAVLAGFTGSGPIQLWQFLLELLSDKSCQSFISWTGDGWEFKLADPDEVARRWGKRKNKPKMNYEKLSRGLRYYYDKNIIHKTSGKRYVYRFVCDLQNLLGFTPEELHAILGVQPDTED
# In short: as §1
# ETV7 = biological target: T11, ETV7 (Homo sapiens, UniProt Q9Y603 1-341)
# T11 sequence: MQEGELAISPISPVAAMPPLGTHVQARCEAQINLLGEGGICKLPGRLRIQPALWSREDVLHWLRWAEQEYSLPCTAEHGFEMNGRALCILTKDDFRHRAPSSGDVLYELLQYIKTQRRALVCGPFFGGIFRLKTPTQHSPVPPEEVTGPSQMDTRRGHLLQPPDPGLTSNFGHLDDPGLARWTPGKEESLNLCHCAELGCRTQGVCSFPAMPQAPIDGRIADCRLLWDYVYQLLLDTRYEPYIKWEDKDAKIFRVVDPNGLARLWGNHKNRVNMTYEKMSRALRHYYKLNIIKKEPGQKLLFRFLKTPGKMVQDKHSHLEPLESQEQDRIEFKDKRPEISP
# In short: as §1
# ETV3 = biological target: T12, ETV3 (Homo sapiens, UniProt P41162-2 1-143)
# T12 sequence: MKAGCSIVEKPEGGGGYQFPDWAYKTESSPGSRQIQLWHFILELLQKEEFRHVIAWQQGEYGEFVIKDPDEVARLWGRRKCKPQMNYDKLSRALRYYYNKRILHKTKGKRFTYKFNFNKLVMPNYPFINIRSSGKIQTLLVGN
# In short: as §1
# ETV6 = ETV6 (Homo sapiens, UniProt P41212 1-452)
# Chain of ETV6 (P41212 whole entry): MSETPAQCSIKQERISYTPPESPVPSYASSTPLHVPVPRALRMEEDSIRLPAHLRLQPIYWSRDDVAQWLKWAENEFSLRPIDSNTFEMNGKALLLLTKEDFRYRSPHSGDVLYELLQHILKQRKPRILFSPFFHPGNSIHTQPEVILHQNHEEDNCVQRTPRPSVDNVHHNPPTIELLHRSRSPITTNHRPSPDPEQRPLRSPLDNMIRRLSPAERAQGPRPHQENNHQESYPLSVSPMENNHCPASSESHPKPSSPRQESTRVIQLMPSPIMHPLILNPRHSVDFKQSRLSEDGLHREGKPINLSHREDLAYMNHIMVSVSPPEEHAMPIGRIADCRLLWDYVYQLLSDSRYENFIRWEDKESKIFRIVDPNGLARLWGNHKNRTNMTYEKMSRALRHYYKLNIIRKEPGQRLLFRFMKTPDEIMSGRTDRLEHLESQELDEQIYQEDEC
# In short: as §1
sequence,measurement,setting,value
CATCAT,binding signal,FLI1,"1.06 fold enrichment (6-mer frequency, TF over GST control)"
same,binding signal,ELK1,"1.06 fold enrichment (6-mer frequency, TF over GST control)"
same,binding signal,GABPA,"1.09 fold enrichment (6-mer frequency, TF over GST control)"
same,binding signal,ERG,"1.08 fold enrichment (6-mer frequency, TF over GST control)"
same,binding signal,ELF1,"1.15 fold enrichment (6-mer frequency, TF over GST control)"
same,binding signal,EHF,"1.07 fold enrichment (6-mer frequency, TF over GST control)"
same,binding signal,SPI1,"1.11 fold enrichment (6-mer frequency, TF over GST control)"
same,binding signal,SPIB,"1.09 fold enrichment (6-mer frequency, TF over GST control)"
same,binding signal,ETV5,"1.09 fold enrichment (6-mer frequency, TF over GST control)"
same,binding signal,ELF4,"1.07 fold enrichment (6-mer frequency, TF over GST control)"
same,binding signal,ETV2,"1.22 fold enrichment (6-mer frequency, TF over GST control)"
same,binding signal,ELF3,"1.1 fold enrichment (6-mer frequency, TF over GST control)"
same,binding signal,ETV1,"1.07 fold enrichment (6-mer frequency, TF over GST control)"
same,binding signal,ERF,"1.1 fold enrichment (6-mer frequency, TF over GST control)"
same,binding signal,ETV3L,"1.07 fold enrichment (6-mer frequency, TF over GST control)"
same,binding signal,ETS2,"1.08 fold enrichment (6-mer frequency, TF over GST control)"
same,binding signal,ETV7,"1.05 fold enrichment (6-mer frequency, TF over GST control)"
same,binding signal,ETV3,"1.08 fold enrichment (6-mer frequency, TF over GST control)"
same,binding signal,ETV6,"1.05 fold enrichment (6-mer frequency, TF over GST control)"
